From PubChem BioAssay (NCI) come the findings set out here.

About 79,000 compounds went through this panel and 15% of them were active in at least one assay; those are over-represented in the sample as a whole. Values without a mark were called inactive. Active and inactive are the calls of the source. No stated cut-off is given here; in the data, active means growth inhibition above about 70%; inactive means the rest.

Assay [1] can be described thus: NCI Yeast Anticancer Drug Screen. Data for the rad50 strain (AID 155).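 Further: 0% = growth of vehicle-only cultures of the same strain.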 Particulars: S. cerevisiae rad50 strain growth inhibition; at 50.0 µM; hits give high values. The procedure, abridged:
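A DNA repair-deficient yeast mutant serves as the test organism; compound-induced growth inhibition is calculated against vehicle-treated cells.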

Assay [2] is described as follows: NCI Yeast Anticancer Drug Screen. Data for the mec2-1 strain (AID 157). Particulars: S. cerevisiae mec2-1 strain, at 50.0 µM, hits give high values. The method, boiled down: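 Readout is yeast growth inhibition, normalised to vehicle-treated controls, in the mec2-1 strain exposed to compound.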
The nature of assay [3]: NCI Yeast Anticancer Drug Screen. Data for the sgs1 mgt1 strain (AID 161).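 Further: 0% = growth of cultures given vehicle only.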 The note with it: S. cerevisiae sgs1 mgt1 strain, at 50.0 µM, hits give high values. The method, boiled down: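 Yeast cells carrying a defined DNA-repair defect were exposed to test compounds. Growth inhibition was measured relative to vehicle-treated controls.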
A short description of assay [4]: NCI Yeast Anticancer Drug Screen. Data for the cln2 rad14 strain (AID 165).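 Further: 0% = growth equal to vehicle treated cultures.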 Particulars: S. cerevisiae cln2 rad14 strain, at 50.0 µM, hits give high values. The method, boiled down:
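Relative to vehicle controls, growth inhibition of compound-treated cln2 rad14 yeast was recorded.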

Assay [5] can be described thus: NCI Yeast Anticancer Drug Screen. Data for the bub3 strain (AID 167). The note with it: S. cerevisiae bub3 mutant strain, at 50.0 µM, hits give high values. The method, boiled down:
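Inhibition values come from growth of compound-treated mutant yeast normalised to vehicle-treated controls.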

A short description of assay [6]: NCI Yeast Anticancer Drug Screen. Data for the mlh1 rad18 strain (AID 175). Particulars: S. cerevisiae mlh1 rad18 strain growth inhibition; at 50.0 µM; hits give high values. The method, boiled down:
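Test agents were incubated with a yeast strain of defined genotype (DNA damage repair defect). Inhibition of growth was derived by comparison with vehicle-exposed cultures.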

`NS(=O)(=O)c1ccc(N=Cc2ccccc2)cc1`: the growth inhibition is 0.4% in assay [1]; -1.35% in assay [2]; 12.6% in assay [3]; 5.45% in assay [4]; 15.2% in assay [5]; 10.1% in assay [6].

`COc1ccc(C2COc3c(ccc(OC)c3OC)C2=O)cc1OC` (stereo not drawn): the growth inhibition in assay [1] was -20.7%; in assay [2], -1%; in assay [3], -1.2%; in assay [4] it was -6.5%; in assay [5], -0.5%; in assay [6], -18.5%.

For `CC1Cc2c([nH]c(=O)n(C)c2=O)O1` (stereo not drawn), the growth inhibition is 1.15% in assay [1]; 8.2% in assay [2]; 8.4% in assay [3]; -1.5% in assay [4]; -21.1% in assay [5]; 2.1% in assay [6].

In the case of `c1ccc(B2OB(c3ccccc3CN3CCCC3)OB(c3ccccc3CN3CCCC3)O2)c(CN2CCCC2)c1`, the growth inhibition is 21% in assay [1]; 4.15% in assay [2]; 0.05% in assay [3]; 17.1% in assay [4]; 0.75% in assay [5]; 15.4% in assay [6].

Turning to `O=C(Nc1ccc(Br)cc1)c1cc(Cl)cc(Cl)c1Br`, the growth inhibition in assay [1] was -23.4%; in assay [2], 17.9%; in assay [3] it was -16.8%; in assay [4] it was -11.6%; in assay [5], 2.85%; in assay [6] it was 27.7%.

With `Cc1ccc(C)c2c1C(=O)c1ccccc1C2(O)C#Cc1ccccc1` (stereo not drawn), the growth inhibition in assay [1] was 27.6%; in assay [2] it was 1.45%; in assay [3], 29.4%; in assay [4], 21.1%; in assay [5], 31.7%; in assay [6], 23.2%.

For `NCC1OCOC2C(C(=O)O)OCOC12` (stereo not drawn), the growth inhibition is 10.6% in assay [1]; 2.6% in assay [2]; 14.3% in assay [3]; -16% in assay [4]; 3.8% in assay [5]; -3.7% in assay [6].

For `CC(C)(O)C(Br)(Br)Br`, the growth inhibition in assay [1] is 0.2%; in assay [2], 3.7%; in assay [3], -22.4%; in assay [4], -33%; in assay [5], -21.9%; in assay [6], 32.1%.

For the compound `Cn1cc([N+](=O)[O-])cc1C(=O)Nc1cc(C(=O)Nc2ccc(S(=O)(=O)O)c3cc(S(=O)(=O)O)ccc23)n(C)c1`, the growth inhibition in assay [1] was 2.4%; in assay [2], 21.4%; in assay [3] it was 14.3%; in assay [4], 17.4%; in assay [5], 20.4%; in assay [6], 11.7%.

Regarding `CC(C)c1nc2c([nH]1)c(=O)n(C)c(=O)n2C`, the growth inhibition in assay [1] is 30.2%; in assay [2] it was 6.85%; in assay [3] it was 26.4%; in assay [4] it was 18%; in assay [5] it was 2.8%; in assay [6], 17.9%.

Take `C=CCOC(=O)Nc1cccc(O)c1`: the growth inhibition in assay [1] was 16.9%; in assay [2] it was -5.95%; in assay [3] it was 3.2%; in assay [4], -57.6%; in assay [5] it was -29.6%; in assay [6], 1.4%.

`Clc1c2c(nc3ccccc13)CCCC2`: the growth inhibition in assay [1] was 19.3%; in assay [2], 50.9%; in assay [3] it was 49.4%; in assay [4], -37%; in assay [5], 7.65%; in assay [6], 8.05%.

In the case of `CN(c1nc(=[N+](C)C)ss1)C1CCCCC1`, the growth inhibition in assay [1] is 9.4%; in assay [2], 17.2%; in assay [3], 16.1%; in assay [4] it was -39.5%; in assay [5], -12.8%; in assay [6], 15.2%.

Consider `CC1=CC(O)C(Br)C(C)(C)C12CCC(C)(Cl)C(Br)C2` (stereo not drawn), for which the growth inhibition is 90.1% (active) in assay [1]; 91% (active) in assay [2]; 89.8% (active) in assay [3]; 81.8% (active) in assay [4]; 89.9% (active) in assay [5]; 89.3% (active) in assay [6].

Consider `Cc1ccc(S(=O)(=O)Nc2ccc(C(=O)NC(CCC(=O)O)C(=O)O)cc2)cc1` (stereo not drawn), for which the growth inhibition was 3.3% in assay [1]; 2.95% in assay [2]; -8.05% in assay [3]; -2.45% in assay [4]; -1.5% in assay [5]; 13.7% in assay [6].

Take `Cc1cc(-c2ccccc2)cc(C[n+]2ccccc2)[n+]1-c1ccccn1`: the growth inhibition in assay [1] is 12.8%; in assay [2], 6.2%; in assay [3] it was 9.2%; in assay [4], -3.8%; in assay [5] it was 2.2%; in assay [6], 18.9%.

For `c1cc[n+](-c2nc3ccccc3[n-]2)cc1`, the growth inhibition in assay [1] is 2.75%; in assay [2], -7%; in assay [3] it was 6.25%; in assay [4], -18.5%; in assay [5], -13.8%; in assay [6], 3.5%.

On to `C/C(=C1\SC(=S)N(C2OC(CO)C(O)C(O)C2O)C1=O)c1ccco1` (stereo not drawn), for which the growth inhibition in assay [1] was -14%; in assay [2], -9.3%; in assay [3], -33.2%; in assay [4], -0.85%; in assay [5] it was -3.3%; in assay [6], -32.9%.
